We go through 33 compounds from PubChem BioAssay (NCATS).

Records with an inconclusive call do not appear. The source made the active and inactive calls. The call rests on the fitted dose curve; in most records, active means well fitted activation curve with a large enough effect; inconclusive means small, poorly fitted or top-dose-only effect; inactive means flat fitted curve, though single readings scatter. Starred links: 1 amine or outer side, 2 acyl side, 3 side chain; linkers in the order of their positions; H or OH if unused. Positions of bridges follow the written chain, without caps; N, C: chain ends. Non-standard residues stand in square brackets, D forms with d. Residues, ends and D or L forms follow the SMILES beside them. ξ: configuration not given here. *: point of attachment. X3 = C[C@@H](Oc1ccc([C@H](N[*:1])C(=O)[*:2])cc1)[C@]1(/C=C\C(=O)[*:3])CO1; d(aIle) = CC[C@H](C)[C@@H](N)C(=O)O; X2 = CC(C)[C@@H](O)C(C)C(=O)*; ξNMeF = CNC(Cc1ccccc1)C(=O)O; ξT = CC(O)C(N)C(=O)O; ξS = NC(CO)C(=O)O

A short description of this assay: HEK293 24hr Apoptosis Induction qHTS against the NCATS CANVASS Library (AID 1347359). Conditions: HEK293 caspase-3/7 activation, Caspase-Glo luminescence; series mostly up to 46.1 µM. From the text:
Natural products and their derivatives continue to be wellsprings of nascent therapeutic potential. However, many laboratories have limited resources for biological evaluation, leaving their previously isolated or synthesized compounds largely or completely untested. To address this issue, the Canvass library of natural products was assembled (https://tripod.nih.gov/canvass), in collaboration with academic and industry researchers, for quantitative high-throughput screening (qHTS) across a diverse set of cell-based and biochemical assays. The pure (>85% purity by liquid chromatography/mass spectrometry [LC/MS]) Canvass library of 346 natural products were submitted by 45 academic laboratories and companies around the world. We collected pure natural products to circumvent deconvolution and structure elucidation due to time and resource limitations. The library was formatted into 1536-well plates and evaluated in 50 qHTS (in an 11-pnt concentration series) bioassays with broad scope of disease-relevant mechanisms. The resulting data set from 50 different assays was then systematically analyzed to identify overall trends and specific natural products with interesting biological activities. Reported herein are the results of each individual qHTS and their corresponding assay protocol. The Caspase-Glo (R) (Promega) is a homogeneous, luminescent assay that measures caspase activity. The detection substrate contains tetrapeptide sequence DEVD in an "add-mix-measure" format. The reagent generates a luminescent signal produced by a thermostable luciferase. The luminescence is proportional to the amount of caspase activity in the assay reaction. National Center for Advancing Translational Sciences (NCATS), Rockville, MD National Institute of Health (NIH), Bethesda, Maryland
Cancer Cell Apoptosis Assay 1. In a 1536 well, white solid bottom tissue culture plates (Corning 7494), HEK293 cancer cells in DMEM + 10% FBS + 1% P/S media were dispensed in each well at a final concentration of 500 cells / well (5uL volume) using the Multidrop Combi (Thermo Fisher Scientific) dispenser. 2. Compounds were pin transferred (~23nL volume) via Wako Pin-tool (Wako Automation, Richmond VA) equipped with a 1536 pin head. The assay plates were treated with compounds in a concentration series with a final concentration range of […] to 103uM. 3. Doxorubicin was used as a control in a 16pnt titration (1mM; 1:2 dilution; 16-points; n = 2; column 3, rows 1 - 32) and was pin transferred via Wako Pin-tool equipped with a 1536 pin head. The final concentration range of doxorubicin is 0.1nM - 4uM. 4. The assay plates were incubated for 24 hours at 37 degrees C/5% CO2/95% Rh. 5. 3uL Caspase-Glo 3/7 (R) (Promega) detection reagent was then added to the assay plates (columns 2 - 48, rows 1 - 32) and incubated at room temperature, covered from light, for 15 min. 6. Luminescence signal was acquired via the ViewLux plate reader (PerkinElmer) using a clear filter, 20 second exposure and 2x binning settings.
In general terms: Quantitative high-throughput screening tests each substance at several concentrations.
In the case of `c1ccc2nc3c(cc2c1)[nH]c1ccccc13`, the compound was classed as inactive.
For `C=C[C@]12C=CCN3CC[C@@]4(c5ccccc5NC(=O)[C@@H]4C1)[C@@H]32`, the call was inactive.
Then `C/C=C(\C)C(=O)O[C@@H]1[C@@H](O)[C@@H]2O[C@H]3[C@H](O[C@@H](CCCCC)CCCCCCC(=O)CCC(=O)OC[C@@H](O2)[C@H]1OC(=O)/C=C/c1ccccc1)O[C@H](C)[C@H](OC(C)=O)[C@@H]3O`, with “inactive”.
Regarding `C/C(=C\[C@H](C)C(=O)C[C@H](O)CC1CC(=O)NC(=O)C1)[C@@H]1OC(=O)/C=C/CC/C=C/C=C/[C@@H]1C`, the compound was called inactive.
Next, `CO[C@H]([C@@H](C)[C@H]1O[C@]1(C)C[C@H](C)/C=C/C=C(\C)[C@H]1O[C@@H](CC(=O)O)CC[C@@H]1C)[C@@H](C)O`: “inactive”; `C1=C2CCCN[C@H]2C2CC1[C@H]1CCCCN1C2` (stereo partly drawn): “inactive”.
On to `C=CC(C)(C)[C@@]12C[C@H]3C(=O)N/C(=C\c4cnc[nH]4)C(=O)N3[C@@H]1Nc1ccccc12`, for which the call was inactive.
Next, `CO[C@@H](/C=C/CC/C=C/C(=O)O)[C@@H](O)[C@H](C)/C=C(\C)[C@H](O)[C@H](C)C(=O)CCCC1CC(=O)NC(=O)C1`: “inactive”.
Next, `CC[C@]12C=CCN3CC[C@]4(C(=C(C(=O)OC)C1)Nc1ccccc14)[C@@H]32`: “inactive”; `C=C[C@H]1CN2CCc3c([nH]c4cccc(OC)c34)[C@@H]2C[C@@H]1/C(=C\OC)C(=O)OC`: “inactive”; `CC[C@H]1CN2CCc3c([nH]c4cccc(OC)c34)[C@@H]2C[C@@H]1/C(=C\OC)C(=O)OC`: “inactive”.
Next, `COC1C(O)C(C)OC(OC2C(Oc3cccc4c(O)c5c(=O)oc6ccc(C)c7c(=O)oc(c34)c5c67)OC(C)C(O)C2O)C1O` (stereo not drawn): “inactive”; `C/C=C/[C@@H]1[C@H]2C[C@@H](C)CC[C@@H]2C(C)=C[C@H]1C(=O)c1c(O)c(-c2ccc(O)cc2)c[nH]c1=O`: “inactive”.
For `C=CC(C)(C)[C@@]12C[C@H]3C(=O)N/C(=C/c4cnc[nH]4)C(=O)N3[C@@H]1Nc1ccccc12`, the compound was classed as inactive.
Next, `CC[C@H](C)[C@H]1NC(=O)[C@@H](NC(=O)C(C)[C@H](O)C(C)C)[C@@H](C)OC(=O)C2COC(=O)CNC(=O)/C=C\[C@]3(CO3)[C@@H](C)Oc3ccc(cc3)[C@H](NC1=O)C(=O)N(C)C(Cc1ccccc1)C(=O)NC(C(C)O)C(=O)N2` (stereo partly drawn) (X2-T[d(aIle)][X3][ξNMeF][ξT][ξS]; ester 1-C; linker 3-6 via G): “inactive”.
Next, `CCCC[C@@H](C)/C=C1/CN2CCC[C@H]2[C@@](C)(O)[C@@H]1O`: “inactive”; `CC[C@@H]1CN2CCC3(Nc4cccc(OC)c4C3=O)[C@@H]2C[C@@H]1/C(=C\OC)C(=O)OC` (stereo partly drawn): “inactive”; `C[C@]12CCC3[C@@H](CC[C@@H]4C[C@@H](O)CC[C@]34CO)[C@@]1(O)CC[C@@H]2C1=CC(=O)OC1` (stereo partly drawn): “inactive”.
Next, `C/C=C1/CN2CC[C@@]34c5ccccc5N(C)[C@@H]3[C@@H]2C[C@@H]1[C@H]4C(=O)OC`: “inactive”.
As for `CCC(=O)N[C@@H](C[C@H](C)C(Cl)(Cl)Cl)C(=O)N1C(=O)C=C(OC)[C@@H]1C[C@H](C)C(Cl)Cl`, the result was inactive.
Next, `CCCCC1CC[C@H]2CCCC(CCC)N12` (stereo partly drawn): “inactive”; `C=C(C)[C@H]1C(=O)c2c3c(cc4c5c(n1c24)[C@@]1(C)[C@@H](CC[C@H]2[C@](C)(/C=C/C=C(\C)C(=O)O)[C@@H](O)CC[C@@]21C)C5)C1=CC(C)(C)OC(C)(C)[C@H]1[C@@H]3O`: “inactive”.
Next, `CCCC[C@@H]1CC[C@H]2CCCC(CCCO)N12` (stereo partly drawn): “inactive”.
In the case of `CO[C@H]1[C@H](O[C@H]2CC[C@]3(C=O)[C@H]4CC[C@]5(C)[C@@H](C6=CC(=O)OC6)CC[C@]5(O)[C@@H]4CC[C@]3(O)C2)O[C@H](C)[C@H](O)[C@@H]1OC`, the outcome was inactive.
Consider `C/C=C1/CN2CC[C@]34C(=C(C(=O)OC)[C@H]1C[C@H]23)Nc1ccccc14`, for which the call was inactive.
Then `CO[C@H]1C[C@H](O[C@H]2[C@@H](O)C[C@H](O[C@H]3CC[C@]4(C=O)[C@H]5CC[C@]6(C)C(C7=CC(=O)OC7)CC[C@]6(O)[C@@H]5CC[C@]4(O)C3)O[C@@H]2C)O[C@H](C)[C@H]1O[C@H]1C[C@@H](OC)[C@@H](O[C@@H]2O[C@H](CO)[C@@H](O)[C@H](O)[C@H]2O)[C@@H](C)O1` (stereo partly drawn), with “inactive”; and `COC1=C(C2=C(OC)C(=O)c3cc4c(c(O)c3C2=O)C(=O)O[C@H](C)C4)C(=O)c2c(cc3c(c2O)C(=O)O[C@H](C)C3)C1=O`, with “inactive”; and `C[N+](C)(C)CCc1c[nH]c2ccccc12`, with “inactive”.
Next, `O[C@H]1C=C[C@@]23CCN(Cc4cc5c(cc42)OCO5)[C@@H]3C1`: “inactive”; `C[C@]12CC(O)C3[C@@H](CC[C@@H]4C[C@@H](O)CC[C@]34CO)[C@@]1(O)CC[C@@H]2C1=CC(=O)OC1` (stereo partly drawn): “inactive”; `C[C@]12CC(O)C3[C@@H](CCC4C[C@@H](O)CC[C@@]43CO)[C@@]1(O)CC[C@@H]2C1=CC(=O)OC1` (stereo partly drawn): “inactive”.
Next, `CO[C@@]12c3c(C)cc(O)c4c(=O)occ(c34)C(=O)[C@@H]1[C@]13COC(=O)c4c(O)cc(C)c(c41)C(=O)[C@H]2[C@@H]3OC(C)=O`: “inactive”; `CC[C@@H]1CN2CCc3c([nH]c4cccc(OC)c34)[C@@H]2C[C@@H]1/C(=C\OC)C(=O)OC`: “inactive”.
